Experimental findings from PubChem BioAssay (NCI) are described below.

The experiment is described as follows: NCI Yeast Anticancer Drug Screen. Data for the rad50 strain (AID 155).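 Further: 0% = growth of vehicle-only cultures of the same strain.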 Conditions: S. cerevisiae rad50 strain growth inhibition, active compounds read high. As for the experimental part: Growth inhibition of yeast strains with defined genetic alterations is measured as a screen for potential anti-cancer activity. Selected strains with alterations in DNA damage repair or cell cycle control were exposed to compounds and growth inhibition was measured relative to vehicle treated controls. The strain used in this assay is rad50

Where [1] appears, read: at 5.0 µM (retest, dose inferred, filed as 0.5).
Setting [2] is: at 50.0 µM (retest, dose inferred, filed as 5.0).

Compounds without any hit were thinned out: in the full panel of roughly 79,000, 15% have a hit. A number with no mark means an inactive call. Activity calls are given as the source filed them. No stated cut-off is given here; in the data, active means growth inhibition above about 70%; inactive means the rest.

With `CCCCCCCC/C=C1\CCC(CN(C)C)C1=O` (configuration not stated), the growth inhibition under setting [1] is -2%, the growth inhibition under setting [2] was 97% (active) and the growth inhibition (at 50.0 µM) was 89.6% (active).
For `Nc1cc2c(c[n+](CCCCCCCCCC[n+]3cc4c5ccccc5c(N)cc4c4ccccc43)c3ccccc23)c2ccccc12`, in that order: 20%, 94% (active) and 88% (active).
In the same order, the values of `CCCN1C(=O)c2ccccc2C1=O` are 9%, 2% and 20.4%.
On to `CC#CS(=O)(=O)c1ccccc1`, for which the growth inhibition is 1% under setting [1], 40% under setting [2] and 74.7% (active) (at 50.0 µM).
`O=C(/C=C\c1cc(Br)ccc1O)/C=C/c1cc(Br)ccc1O`: the growth inhibition under setting [1] was 58%, the growth inhibition under setting [2] is 90% (active) and the growth inhibition (at 50.0 µM) is 76.8% (active).
For `O=C(/C=C/c1cccc(Cl)c1)c1ccccc1`, in that order: 16%, 98% (active) and 95.7% (active).
In the same order, the values of `Nc1ccc(SSc2ccc(N)cc2)cc1` are -2%, 97% (active) and 93% (active).
For `O=C(c1ccc([N+](=O)[O-])cc1)N1CCCSC1=S`, in that order: 19%, 27% and 26.8%.
Consider `CC(C)Cc1ncc(CC(C)C)n(O)c1=O`, for which the growth inhibition was 34% under setting [1], 97% (active) under setting [2] and 89.2% (active) (at 50.0 µM).
On to `CCCCCCC(C)c1ccccc1O` (configuration not stated) (tested in a mixture with another compound), for which the growth inhibition is, setting by setting: under setting [1], 25%; under setting [2], 96% (active); (at 50.0 µM) 92.2% (active).
Regarding `C/C(=N\NC(=S)N1CCN(c2ccccn2)CC1)c1ncccn1`, the growth inhibition under setting [1] was 2%, the growth inhibition under setting [2] is -6% and the growth inhibition (at 50.0 µM) is 32.5%.
In the same order, the values of `CC12CC(Br)(Br)C(=O)C3C1CCCC32` are 51%, 31% and 48.9%.
For `CCOC(=O)C(CCc1ccccc1[N+](=O)[O-])C(C)=O` (configuration not stated), in that order: 4%, 61% and 78.9% (active).
Regarding `N#CC1=CN=C2C=CC=C3N=C(C(Cl)(Cl)Cl)N=C1N32`, the growth inhibition runs as follows: under setting [1], 19%; under setting [2], 93% (active); (at 50.0 µM) 49.9%.
